# From paper PMC7862700, “An all-to-all approach to the identification of sequence-specific readers for epigenetic DNA modifications on cytosine”
# Columns and labels:
# Test in all cases: DAPPL (digital affinity profiling via proximity ligation, sequencing); 10 mM Tris-HCl pH 7.5, 50 mM NaCl, 1 mM DTT, 4% glycerol, room temperature, 30 min; GST-TFs on glutathione beads, 16-mer random dsDNA library, 0.1% formaldehyde crosslink after washing; high values mean tight binding
# FLI1 = target: T1, FLI1 (Homo sapiens, UniProt Q01543 1-452); settings: protein: recombinant; tags: N-terminal GST; dsDNA, one strand shown
# T1 sequence: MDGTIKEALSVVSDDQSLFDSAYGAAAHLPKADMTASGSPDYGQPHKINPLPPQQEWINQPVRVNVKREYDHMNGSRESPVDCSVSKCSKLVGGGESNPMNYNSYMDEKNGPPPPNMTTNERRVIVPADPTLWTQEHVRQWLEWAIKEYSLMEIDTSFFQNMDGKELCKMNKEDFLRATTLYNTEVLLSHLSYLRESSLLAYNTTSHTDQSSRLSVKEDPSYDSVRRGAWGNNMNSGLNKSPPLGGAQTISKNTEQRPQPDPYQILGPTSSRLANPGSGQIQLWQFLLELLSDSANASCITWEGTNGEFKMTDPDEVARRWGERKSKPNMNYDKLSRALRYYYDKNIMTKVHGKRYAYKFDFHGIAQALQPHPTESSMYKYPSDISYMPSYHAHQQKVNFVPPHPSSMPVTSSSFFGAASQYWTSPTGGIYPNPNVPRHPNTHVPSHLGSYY
# Outline: (§1)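 Yeast served to express human transcription factors as GST fusions, which were then captured on glutathione beads and labelled with DNA barcodes. Pooled with a tag-only sample, they were incubated with 200 nmole of a 16-mer random double-stranded DNA library for 30 min at room temperature in Tris/NaCl/DTT/glycerol buffer, washed, crosslinked with 0.1% formaldehyde, ligated by proximity, amplified by PCR and sequenced. Dividing each hexamer's read frequency for a factor by its frequency for the tag-only sample gives the binding signal.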
# ELK1 = target: T2, ELK1 (Homo sapiens, UniProt P19419 1-428); settings: protein: recombinant; tags: N-terminal GST; dsDNA, one strand shown
# T2 sequence: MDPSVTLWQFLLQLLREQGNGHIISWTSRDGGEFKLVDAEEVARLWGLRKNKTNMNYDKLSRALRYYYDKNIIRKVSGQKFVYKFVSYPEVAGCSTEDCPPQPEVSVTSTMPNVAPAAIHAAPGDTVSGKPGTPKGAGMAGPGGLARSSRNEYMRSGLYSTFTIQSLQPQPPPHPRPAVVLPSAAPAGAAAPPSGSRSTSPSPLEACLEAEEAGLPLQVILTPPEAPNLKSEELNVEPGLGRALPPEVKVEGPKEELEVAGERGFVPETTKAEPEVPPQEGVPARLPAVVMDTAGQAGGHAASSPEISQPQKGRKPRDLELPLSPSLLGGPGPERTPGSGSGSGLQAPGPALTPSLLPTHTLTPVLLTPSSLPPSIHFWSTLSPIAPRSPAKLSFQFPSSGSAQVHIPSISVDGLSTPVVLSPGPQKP
# Outline: as §1
# GABPA = target: T3, GABPA (Homo sapiens, UniProt Q06546 1-454); settings: protein: recombinant; tags: N-terminal GST; dsDNA, one strand shown
# T3 sequence: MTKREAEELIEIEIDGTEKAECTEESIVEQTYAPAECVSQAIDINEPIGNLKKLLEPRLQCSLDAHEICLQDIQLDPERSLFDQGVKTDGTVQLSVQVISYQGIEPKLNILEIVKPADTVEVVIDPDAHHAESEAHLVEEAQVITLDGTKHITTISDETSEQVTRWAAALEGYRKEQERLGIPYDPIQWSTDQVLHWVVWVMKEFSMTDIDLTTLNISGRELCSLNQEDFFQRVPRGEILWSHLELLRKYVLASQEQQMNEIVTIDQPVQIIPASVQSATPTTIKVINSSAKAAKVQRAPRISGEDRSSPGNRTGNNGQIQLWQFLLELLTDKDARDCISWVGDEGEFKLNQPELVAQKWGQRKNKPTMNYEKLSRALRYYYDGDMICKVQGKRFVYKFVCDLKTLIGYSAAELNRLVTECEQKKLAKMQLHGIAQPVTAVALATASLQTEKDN
# Outline: as §1
# ERG = target: T4, ERG (Homo sapiens, UniProt P11308 1-479); settings: protein: recombinant; tags: N-terminal GST; dsDNA, one strand shown
# T4 sequence: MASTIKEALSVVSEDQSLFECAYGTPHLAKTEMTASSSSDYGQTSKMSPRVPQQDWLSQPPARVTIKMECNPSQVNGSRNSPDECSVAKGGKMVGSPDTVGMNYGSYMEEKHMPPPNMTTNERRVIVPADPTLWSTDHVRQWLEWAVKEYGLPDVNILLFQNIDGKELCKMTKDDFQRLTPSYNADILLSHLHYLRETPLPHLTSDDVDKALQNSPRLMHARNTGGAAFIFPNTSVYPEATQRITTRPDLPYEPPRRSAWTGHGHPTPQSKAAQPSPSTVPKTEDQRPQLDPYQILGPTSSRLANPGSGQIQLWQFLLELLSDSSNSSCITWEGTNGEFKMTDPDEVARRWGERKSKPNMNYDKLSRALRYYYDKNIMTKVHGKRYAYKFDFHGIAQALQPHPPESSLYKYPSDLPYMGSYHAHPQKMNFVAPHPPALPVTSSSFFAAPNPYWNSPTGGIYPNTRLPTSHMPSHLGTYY
# Outline: as §1
# ELF1 = ELF1 (Homo sapiens, UniProt P32519 1-619); settings: protein: recombinant; tags: N-terminal GST; dsDNA, one strand shown
# Outline: as §1
# EHF = target: T5, EHF (Homo sapiens, UniProt Q9NZC4 1-300); settings: protein: recombinant; tags: N-terminal GST; dsDNA, one strand shown
# T5 sequence: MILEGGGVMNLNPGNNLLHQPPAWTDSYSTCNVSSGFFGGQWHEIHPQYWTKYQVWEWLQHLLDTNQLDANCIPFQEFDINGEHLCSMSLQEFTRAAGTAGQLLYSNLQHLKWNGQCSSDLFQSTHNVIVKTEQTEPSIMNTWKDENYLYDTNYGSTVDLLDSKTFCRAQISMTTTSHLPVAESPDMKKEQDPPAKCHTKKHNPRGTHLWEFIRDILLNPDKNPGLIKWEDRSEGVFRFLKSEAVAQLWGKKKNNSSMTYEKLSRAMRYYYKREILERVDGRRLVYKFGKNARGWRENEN
# Outline: as §1
# SPI1 = SPI1 (Homo sapiens, UniProt P17947 1-270); settings: protein: recombinant; tags: N-terminal GST; dsDNA, one strand shown
# Outline: as §1
# SPIB = SPIB (Homo sapiens, UniProt Q01892 1-262); settings: protein: recombinant; tags: N-terminal GST; dsDNA, one strand shown
# Outline: as §1
# ELK3 = target: T6, ELK3 (Homo sapiens, UniProt P41970 1-407); settings: protein: recombinant; tags: N-terminal GST; dsDNA, one strand shown
# T6 sequence: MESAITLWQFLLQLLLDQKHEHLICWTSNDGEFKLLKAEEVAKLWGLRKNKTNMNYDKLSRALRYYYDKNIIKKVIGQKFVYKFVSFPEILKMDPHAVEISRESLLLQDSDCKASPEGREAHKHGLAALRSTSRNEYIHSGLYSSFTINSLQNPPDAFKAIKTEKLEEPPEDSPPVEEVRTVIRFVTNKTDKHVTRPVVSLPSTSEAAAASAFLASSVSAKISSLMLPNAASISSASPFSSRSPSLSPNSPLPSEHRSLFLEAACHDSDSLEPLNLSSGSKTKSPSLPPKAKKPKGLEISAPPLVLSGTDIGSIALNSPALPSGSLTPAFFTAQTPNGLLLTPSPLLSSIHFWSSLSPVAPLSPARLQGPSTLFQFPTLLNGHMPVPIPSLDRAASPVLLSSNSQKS
# Outline: as §1
# FEV = target: T7, FEV (Homo sapiens, UniProt Q99581 1-238); settings: protein: recombinant; tags: N-terminal GST; dsDNA, one strand shown
# T7 sequence: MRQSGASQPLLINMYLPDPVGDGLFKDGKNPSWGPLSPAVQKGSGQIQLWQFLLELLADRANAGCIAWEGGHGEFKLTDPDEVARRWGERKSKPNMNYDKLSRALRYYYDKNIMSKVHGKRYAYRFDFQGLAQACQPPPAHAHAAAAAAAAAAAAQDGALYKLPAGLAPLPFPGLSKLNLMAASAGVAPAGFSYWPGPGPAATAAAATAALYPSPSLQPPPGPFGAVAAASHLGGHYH
# Outline: as §1
# ETV5 = ETV5 (Homo sapiens, UniProt P41161 1-510); settings: protein: recombinant; tags: N-terminal GST; dsDNA, one strand shown
# Outline: as §1
# HSF1 = HSF1 (Homo sapiens, UniProt Q00613 1-529); settings: protein: recombinant; tags: N-terminal GST; chain copies: 3; dsDNA, one strand shown
# Outline: as §1
# SPIC = target: T8, SPIC (Homo sapiens, UniProt Q8N5J4 1-248); settings: protein: recombinant; tags: N-terminal GST; dsDNA, one strand shown
# T8 sequence: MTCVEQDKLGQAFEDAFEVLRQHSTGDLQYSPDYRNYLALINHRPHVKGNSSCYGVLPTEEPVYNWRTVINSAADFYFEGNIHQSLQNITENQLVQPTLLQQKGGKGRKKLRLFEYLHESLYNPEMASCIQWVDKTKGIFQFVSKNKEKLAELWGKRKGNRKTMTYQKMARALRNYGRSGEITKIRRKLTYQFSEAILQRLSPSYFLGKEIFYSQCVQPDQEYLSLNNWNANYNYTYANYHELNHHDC
# Outline: as §1
# ELF4 = ELF4 (Homo sapiens, UniProt Q99607 1-663); settings: protein: recombinant; tags: N-terminal GST; dsDNA, one strand shown
# Outline: as §1
# ELK4 = target: T9, ELK4 (Homo sapiens, UniProt P28324-2 1-405); settings: protein: recombinant; tags: N-terminal GST; dsDNA, one strand shown
# T9 sequence: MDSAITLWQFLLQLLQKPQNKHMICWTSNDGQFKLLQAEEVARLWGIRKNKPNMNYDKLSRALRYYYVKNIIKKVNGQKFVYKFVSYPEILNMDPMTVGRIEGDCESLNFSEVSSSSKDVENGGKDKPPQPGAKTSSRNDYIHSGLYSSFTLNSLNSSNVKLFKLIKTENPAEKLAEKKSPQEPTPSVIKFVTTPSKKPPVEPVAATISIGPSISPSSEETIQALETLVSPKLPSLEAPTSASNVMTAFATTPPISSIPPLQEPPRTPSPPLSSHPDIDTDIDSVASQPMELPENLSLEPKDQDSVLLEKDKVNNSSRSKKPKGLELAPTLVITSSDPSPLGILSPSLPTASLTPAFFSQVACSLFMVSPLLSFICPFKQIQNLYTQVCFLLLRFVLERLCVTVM
# Outline: as §1
# ETV2 = target: T10, ETV2 (Homo sapiens, UniProt O00321 1-342); settings: protein: recombinant; tags: N-terminal GST; dsDNA, one strand shown
# T10 sequence: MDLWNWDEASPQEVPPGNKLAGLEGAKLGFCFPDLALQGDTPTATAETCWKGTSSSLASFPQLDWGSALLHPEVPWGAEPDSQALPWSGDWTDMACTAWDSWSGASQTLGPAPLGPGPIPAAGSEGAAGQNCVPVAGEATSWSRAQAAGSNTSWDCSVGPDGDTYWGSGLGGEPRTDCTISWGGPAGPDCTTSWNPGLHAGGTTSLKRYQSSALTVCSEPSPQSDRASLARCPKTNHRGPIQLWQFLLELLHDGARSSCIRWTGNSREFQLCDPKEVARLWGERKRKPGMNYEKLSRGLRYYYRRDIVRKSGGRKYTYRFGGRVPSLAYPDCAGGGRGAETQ
# Outline: as §1
# ELF3 = target: T11, ELF3 (Homo sapiens, UniProt P78545 1-371); settings: protein: recombinant; tags: N-terminal GST; dsDNA, one strand shown
# T11 sequence: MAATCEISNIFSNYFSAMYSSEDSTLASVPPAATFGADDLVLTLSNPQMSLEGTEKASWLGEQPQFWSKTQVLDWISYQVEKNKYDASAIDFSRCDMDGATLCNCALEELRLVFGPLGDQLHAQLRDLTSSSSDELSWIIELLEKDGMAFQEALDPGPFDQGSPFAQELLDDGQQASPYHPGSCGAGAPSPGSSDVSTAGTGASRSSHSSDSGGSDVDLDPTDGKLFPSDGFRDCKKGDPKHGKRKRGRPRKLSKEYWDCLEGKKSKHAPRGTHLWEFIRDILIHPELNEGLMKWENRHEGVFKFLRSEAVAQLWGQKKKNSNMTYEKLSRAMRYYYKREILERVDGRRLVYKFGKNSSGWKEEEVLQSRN
# Outline: as §1
# CRX = CRX (Homo sapiens, UniProt O43186 1-299); settings: protein: recombinant; tags: N-terminal GST; dsDNA, one strand shown
# Outline: as §1
# ETV1 = ETV1 (Homo sapiens, UniProt P50549 1-477); settings: protein: recombinant; tags: N-terminal GST; dsDNA, one strand shown
# Outline: as §1
# Sequence of HSF1 (Q00613 whole entry): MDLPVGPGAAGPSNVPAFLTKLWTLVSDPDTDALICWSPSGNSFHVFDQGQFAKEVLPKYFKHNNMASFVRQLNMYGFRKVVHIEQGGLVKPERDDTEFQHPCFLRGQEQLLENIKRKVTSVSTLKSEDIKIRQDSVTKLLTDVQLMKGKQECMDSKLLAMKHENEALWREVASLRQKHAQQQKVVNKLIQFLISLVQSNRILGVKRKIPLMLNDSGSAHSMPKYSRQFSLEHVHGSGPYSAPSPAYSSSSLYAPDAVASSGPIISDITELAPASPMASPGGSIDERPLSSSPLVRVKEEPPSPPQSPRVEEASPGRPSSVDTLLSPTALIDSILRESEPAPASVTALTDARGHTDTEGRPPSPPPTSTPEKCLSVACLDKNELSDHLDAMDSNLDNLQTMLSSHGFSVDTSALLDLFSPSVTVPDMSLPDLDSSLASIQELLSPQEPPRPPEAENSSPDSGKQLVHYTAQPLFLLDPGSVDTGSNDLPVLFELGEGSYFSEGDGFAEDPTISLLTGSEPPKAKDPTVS
# Sequence of CRX (O43186 whole entry): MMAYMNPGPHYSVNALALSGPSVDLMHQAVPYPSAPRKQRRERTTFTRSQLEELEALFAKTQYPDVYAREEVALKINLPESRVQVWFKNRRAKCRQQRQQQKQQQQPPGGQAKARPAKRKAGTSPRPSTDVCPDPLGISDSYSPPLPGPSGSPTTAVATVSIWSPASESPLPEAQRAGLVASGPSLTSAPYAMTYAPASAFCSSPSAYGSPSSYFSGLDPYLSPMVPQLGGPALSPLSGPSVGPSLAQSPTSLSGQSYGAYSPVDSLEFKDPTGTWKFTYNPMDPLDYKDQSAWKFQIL
# Sequence of ETV1 (P50549 whole entry): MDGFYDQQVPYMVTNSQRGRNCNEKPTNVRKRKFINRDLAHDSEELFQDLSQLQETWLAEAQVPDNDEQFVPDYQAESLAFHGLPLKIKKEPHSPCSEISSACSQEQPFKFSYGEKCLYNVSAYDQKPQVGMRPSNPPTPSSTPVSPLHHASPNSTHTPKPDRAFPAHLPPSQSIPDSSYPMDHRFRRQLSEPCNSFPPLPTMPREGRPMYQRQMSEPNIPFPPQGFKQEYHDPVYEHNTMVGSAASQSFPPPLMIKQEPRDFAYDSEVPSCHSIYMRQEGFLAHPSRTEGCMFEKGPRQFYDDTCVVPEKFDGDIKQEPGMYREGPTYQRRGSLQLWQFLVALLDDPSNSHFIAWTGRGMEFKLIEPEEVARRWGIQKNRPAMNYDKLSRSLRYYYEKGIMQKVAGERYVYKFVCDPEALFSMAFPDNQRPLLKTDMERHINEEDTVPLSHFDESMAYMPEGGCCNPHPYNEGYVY
# Sequence of SPIB (Q01892 whole entry): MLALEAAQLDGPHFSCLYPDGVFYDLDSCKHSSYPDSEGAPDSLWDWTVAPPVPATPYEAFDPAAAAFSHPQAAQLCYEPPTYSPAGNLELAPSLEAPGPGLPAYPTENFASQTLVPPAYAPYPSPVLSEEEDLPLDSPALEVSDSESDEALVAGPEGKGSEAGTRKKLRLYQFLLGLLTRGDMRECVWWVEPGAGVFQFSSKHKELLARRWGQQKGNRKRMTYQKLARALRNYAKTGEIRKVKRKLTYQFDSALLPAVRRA
# Sequence of ELF4 (Q99607 whole entry): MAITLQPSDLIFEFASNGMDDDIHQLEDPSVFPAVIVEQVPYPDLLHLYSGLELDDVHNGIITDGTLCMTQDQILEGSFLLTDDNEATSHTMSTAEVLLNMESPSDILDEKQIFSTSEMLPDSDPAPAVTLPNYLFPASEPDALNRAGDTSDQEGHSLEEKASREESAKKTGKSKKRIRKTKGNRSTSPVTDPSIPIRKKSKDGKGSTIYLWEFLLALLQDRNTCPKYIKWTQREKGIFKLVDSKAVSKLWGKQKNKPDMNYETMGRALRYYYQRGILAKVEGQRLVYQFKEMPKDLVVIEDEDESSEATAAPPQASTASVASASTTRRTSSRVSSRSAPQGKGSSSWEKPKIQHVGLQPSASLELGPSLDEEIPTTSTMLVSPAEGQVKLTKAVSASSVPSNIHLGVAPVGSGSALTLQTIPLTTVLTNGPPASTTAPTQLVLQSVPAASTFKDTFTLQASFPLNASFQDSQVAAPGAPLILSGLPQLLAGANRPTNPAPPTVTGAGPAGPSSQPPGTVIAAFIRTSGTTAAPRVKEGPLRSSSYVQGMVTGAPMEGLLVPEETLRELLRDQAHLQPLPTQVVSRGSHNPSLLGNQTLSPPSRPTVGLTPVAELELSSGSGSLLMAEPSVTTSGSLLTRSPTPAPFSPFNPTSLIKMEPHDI
# Sequence of ELF1 (P32519 whole entry): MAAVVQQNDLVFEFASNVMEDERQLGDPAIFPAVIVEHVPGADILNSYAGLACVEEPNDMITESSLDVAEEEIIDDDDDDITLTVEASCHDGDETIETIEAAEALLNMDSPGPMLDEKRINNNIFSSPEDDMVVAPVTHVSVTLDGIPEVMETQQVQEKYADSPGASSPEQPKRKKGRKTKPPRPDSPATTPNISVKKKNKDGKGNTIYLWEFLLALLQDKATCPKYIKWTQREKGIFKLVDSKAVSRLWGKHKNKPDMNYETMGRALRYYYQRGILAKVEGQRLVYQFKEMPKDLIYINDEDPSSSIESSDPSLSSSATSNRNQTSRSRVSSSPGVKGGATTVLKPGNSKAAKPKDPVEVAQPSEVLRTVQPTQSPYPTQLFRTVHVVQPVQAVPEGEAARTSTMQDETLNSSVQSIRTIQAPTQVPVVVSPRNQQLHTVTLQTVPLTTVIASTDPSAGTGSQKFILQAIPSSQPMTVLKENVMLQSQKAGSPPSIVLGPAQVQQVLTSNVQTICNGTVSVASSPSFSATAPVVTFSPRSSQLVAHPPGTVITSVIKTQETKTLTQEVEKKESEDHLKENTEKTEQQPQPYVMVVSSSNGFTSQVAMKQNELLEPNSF
# Sequence of ETV5 (P41161 whole entry): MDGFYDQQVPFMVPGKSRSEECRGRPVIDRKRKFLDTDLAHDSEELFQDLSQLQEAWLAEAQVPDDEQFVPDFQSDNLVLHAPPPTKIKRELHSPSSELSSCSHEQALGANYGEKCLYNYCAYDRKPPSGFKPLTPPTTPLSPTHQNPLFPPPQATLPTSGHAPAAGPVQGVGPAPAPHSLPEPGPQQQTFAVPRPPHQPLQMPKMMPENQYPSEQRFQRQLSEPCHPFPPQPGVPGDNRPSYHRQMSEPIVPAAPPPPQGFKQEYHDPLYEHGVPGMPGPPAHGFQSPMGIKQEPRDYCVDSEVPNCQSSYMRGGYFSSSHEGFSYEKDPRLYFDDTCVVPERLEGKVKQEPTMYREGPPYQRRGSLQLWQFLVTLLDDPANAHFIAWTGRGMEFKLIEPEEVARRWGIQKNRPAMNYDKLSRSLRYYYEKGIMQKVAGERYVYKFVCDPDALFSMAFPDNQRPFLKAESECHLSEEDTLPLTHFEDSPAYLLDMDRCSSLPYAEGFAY
sequence,measurement,setting,value
TGACCG,binding signal,FLI1,"1.62 fold enrichment (6-mer frequency, TF over GST control)"
same,binding signal,ELK1,"1.48 fold enrichment (6-mer frequency, TF over GST control)"
same,binding signal,GABPA,"1.59 fold enrichment (6-mer frequency, TF over GST control)"
same,binding signal,ERG,"1.55 fold enrichment (6-mer frequency, TF over GST control)"
same,binding signal,ELF1,"1.53 fold enrichment (6-mer frequency, TF over GST control)"
same,binding signal,EHF,"1.53 fold enrichment (6-mer frequency, TF over GST control)"
same,binding signal,SPI1,"1.52 fold enrichment (6-mer frequency, TF over GST control)"
same,binding signal,SPIB,"1.44 fold enrichment (6-mer frequency, TF over GST control)"
same,binding signal,ELK3,"1.47 fold enrichment (6-mer frequency, TF over GST control)"
same,binding signal,FEV,"1.66 fold enrichment (6-mer frequency, TF over GST control)"
same,binding signal,ETV5,"1.33 fold enrichment (6-mer frequency, TF over GST control)"
same,binding signal,HSF1,"1.17 fold enrichment (6-mer frequency, TF over GST control)"
same,binding signal,SPIC,"1.68 fold enrichment (6-mer frequency, TF over GST control)"
same,binding signal,ELF4,"1.47 fold enrichment (6-mer frequency, TF over GST control)"
same,binding signal,ELK4,"1.4 fold enrichment (6-mer frequency, TF over GST control)"
same,binding signal,ETV2,"1.52 fold enrichment (6-mer frequency, TF over GST control)"
same,binding signal,ELF3,"1.66 fold enrichment (6-mer frequency, TF over GST control)"
same,binding signal,CRX,"1.1 fold enrichment (6-mer frequency, TF over GST control)"
same,binding signal,ETV1,"1.56 fold enrichment (6-mer frequency, TF over GST control)"
